High-throughput results as filed in PubChem.
Dicer processing = inhibitors of Dicer pre-microRNA processing, primary screen, biochemical, cat-ELCCA, chemiluminescence; cat-ELCCA pre-miR-21 Dicer processing; stronger effect = higher value; z-score at 25 µM; AID 1347074, 2019; actives 6% (n = 47,000); in the data active = z-score above about 3, passing the limit was not always enough;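 also: plate controls were vehicle for no effect and no enzyme for full effect; higher signal means more uncleaved substrate so more Dicer inhibition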
Target sequence (Q9UPY3 whole entry, looked up): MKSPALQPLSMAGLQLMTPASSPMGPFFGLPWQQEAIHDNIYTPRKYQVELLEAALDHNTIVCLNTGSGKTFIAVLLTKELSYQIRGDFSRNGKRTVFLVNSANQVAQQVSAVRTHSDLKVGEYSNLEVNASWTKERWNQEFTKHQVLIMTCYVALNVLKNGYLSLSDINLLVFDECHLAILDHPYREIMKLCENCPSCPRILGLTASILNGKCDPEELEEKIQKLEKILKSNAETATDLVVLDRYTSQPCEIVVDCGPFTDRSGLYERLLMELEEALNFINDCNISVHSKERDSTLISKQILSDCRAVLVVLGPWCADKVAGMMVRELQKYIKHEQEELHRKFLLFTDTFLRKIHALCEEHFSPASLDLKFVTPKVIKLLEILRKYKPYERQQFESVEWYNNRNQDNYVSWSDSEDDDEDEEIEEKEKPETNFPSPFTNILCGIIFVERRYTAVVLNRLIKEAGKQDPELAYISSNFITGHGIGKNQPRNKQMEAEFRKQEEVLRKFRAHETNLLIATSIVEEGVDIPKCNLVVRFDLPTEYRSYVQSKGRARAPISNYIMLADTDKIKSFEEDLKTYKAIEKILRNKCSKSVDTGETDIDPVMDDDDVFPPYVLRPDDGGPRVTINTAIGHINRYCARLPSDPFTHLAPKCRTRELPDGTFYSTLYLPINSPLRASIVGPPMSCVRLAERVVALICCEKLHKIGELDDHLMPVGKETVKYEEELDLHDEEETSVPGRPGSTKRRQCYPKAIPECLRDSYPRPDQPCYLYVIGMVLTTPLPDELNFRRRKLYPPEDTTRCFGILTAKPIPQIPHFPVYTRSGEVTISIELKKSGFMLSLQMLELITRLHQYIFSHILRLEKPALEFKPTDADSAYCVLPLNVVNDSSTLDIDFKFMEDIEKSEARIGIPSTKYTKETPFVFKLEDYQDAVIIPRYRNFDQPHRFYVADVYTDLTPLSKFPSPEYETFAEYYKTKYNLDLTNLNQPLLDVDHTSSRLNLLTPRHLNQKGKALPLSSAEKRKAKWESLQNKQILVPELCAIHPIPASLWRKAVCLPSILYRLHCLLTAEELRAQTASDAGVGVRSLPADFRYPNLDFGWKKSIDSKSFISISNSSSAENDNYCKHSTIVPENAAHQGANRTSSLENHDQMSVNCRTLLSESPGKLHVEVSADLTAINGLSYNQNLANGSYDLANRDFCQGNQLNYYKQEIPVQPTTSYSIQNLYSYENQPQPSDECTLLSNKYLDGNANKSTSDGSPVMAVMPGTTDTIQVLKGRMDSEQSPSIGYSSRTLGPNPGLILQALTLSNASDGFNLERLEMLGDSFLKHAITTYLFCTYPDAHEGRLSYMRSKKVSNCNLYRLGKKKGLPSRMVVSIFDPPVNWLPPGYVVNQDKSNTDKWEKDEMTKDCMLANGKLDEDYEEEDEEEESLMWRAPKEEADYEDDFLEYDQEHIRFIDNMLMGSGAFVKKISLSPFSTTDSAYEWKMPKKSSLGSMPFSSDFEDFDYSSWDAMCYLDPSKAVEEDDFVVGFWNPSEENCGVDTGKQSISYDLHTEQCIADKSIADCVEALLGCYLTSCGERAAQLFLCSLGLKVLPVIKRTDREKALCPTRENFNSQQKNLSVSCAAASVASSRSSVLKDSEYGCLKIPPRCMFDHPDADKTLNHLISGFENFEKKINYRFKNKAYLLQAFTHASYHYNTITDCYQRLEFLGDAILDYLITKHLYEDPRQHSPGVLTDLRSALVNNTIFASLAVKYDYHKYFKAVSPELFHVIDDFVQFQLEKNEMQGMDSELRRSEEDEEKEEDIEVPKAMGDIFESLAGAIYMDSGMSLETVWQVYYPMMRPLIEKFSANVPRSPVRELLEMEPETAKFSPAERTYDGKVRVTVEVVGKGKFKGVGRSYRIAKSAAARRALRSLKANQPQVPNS
* hit, by the source's call. Many of the other results were omitted from the sample, so hits are more common in it than they were.

SMILES | Dicer processing
Cc1ccc(-c2cnc(NCc3ccc(Cl)cc3)n2C)cc1 | 3.2*
CCOc1ccc(C2C(C(=O)OC)=C(C)NC3=C2C(=O)CC(c2ccc(OC)c(OC)c2)C3)cc1 (configuration not stated) | 3.2*
CS(=O)(=O)CS(=O)(=O)Oc1ccc(Br)cc1 | -0.62
OC(C#CCN1CCOCC1)c1cccs1 (configuration not stated) | 4*
N#C/C(=C\Nc1ccc(Cl)cn1)S(=O)(=O)c1ccccn1 | -2.1
N#CC1=C2N=C(N)c3ccccc3N2C2=C(C(=O)CCC2)C1c1ccc(F)cc1 (configuration not stated) | 0.21
COc1ccc2nc(C3C(=O)c4ccccc4C3=O)cc(Cl)c2c1 | 6.5*
Cc1nc(N=Nc2ccc(C(=O)O)cc2)c(COP(=O)(O)O)c(C=O)c1O | -1.7
CN/N=C/c1ccc(-c2ccc([N+](=O)[O-])cc2)o1 | 2.1
CCn1cc(CN(C)C(=O)c2cc3n(n2)C(C(F)(F)F)CC(c2ccco2)N3)c(C)n1 (configuration not stated) | 1.5
CCOc1ccc(/C(O)=C2\C(=O)C(=O)N(c3nnc(C)s3)C2c2ccc(OC)cc2)cc1 (configuration not stated) | 1.4
O=C(O)c1ccccc1SC(C(=O)O)c1ccccc1 (configuration not stated) | 0.18
CSC1=NC(C)(C)CCC12C=CC(=O)C=C2 | 3.2*
Cc1c(NC(=O)c2c(F)cccc2F)cc2c(c1[N+](=O)[O-])C(C)(C)CC2(C)C | -0.6
CCCn1c2ccccc2c2nnc(SCC(=O)Nc3nnc(C)s3)nc21 | -0.12
C=CCOC(=O)Oc1ccc2c(=O)c(Oc3ccc(CC)cc3)coc2c1 | 1.3
Cc1c(C(=O)O)nnn1-c1cc(C(F)(F)F)cc(C(F)(F)F)c1 | -0.01
Fc1ccc(/C=N/Nc2nc(-c3ccccc3)cs2)cc1 | 6.8*
O=C(CN1C2=NCCN2c2ccccc21)c1cccc(Br)c1 | 3
COc1ccc(-c2cc(C(F)(F)F)n3nc(C(=O)NCC4CCCO4)c(Cl)c3n2)cc1OC (configuration not stated) | 0.18
O=c1c2ccccc2nc(/C=C/c2ccco2)n1Cc1ccccc1 | 3*
CSC(SC)=C(C#N)S(C)(=O)=O | -0.76
Cc1nnc(N2C(=O)C(O)=C(C(=O)c3cccs3)C2c2ccc(C(C)(C)C)cc2)s1 (configuration not stated) | 1.1
Fc1ccccc1CN1CCN(C2CCCC2)CC1 | 5.3*
CCOC(=O)/C(N=Nc1ccc(F)cc1F)=C(\C)O | 0.61
SMILES | Dicer processing
CN1CCN(CC(=O)N2c3ccccc3Sc3ccc(Cl)cc32)CC1 | 1.3
CCOC(=O)C(Cc1c[nH]c2ccccc12)NS(=O)(=O)c1ccc(Cl)cc1 (configuration not stated) | 0.62
NS(=O)(=O)c1cccc2cc(C(=O)O)c(O)cc12 | -1.9
COc1ccc(-c2c(C(F)(F)F)oc3cc(OC(=O)c4ccco4)ccc3c2=O)cc1OC | -0.46
O=C(ON=C1CC2CCCC(C1)N2Cc1ccccc1)c1ccc(F)cc1 | 3.1*
O=S1(=O)CCC(S(=O)(=O)N2CCCCC2)C1 (configuration not stated) | -0.62
O=C(O)c1cc2cccc([N+](=O)[O-])c2[nH]1 | 132*
CCC(CC)C(=O)Nc1nc2c(s1)C(=O)CC(C)(C)C2 | 0.05
CCCSc1nnc2c(n1)OC(/C=C/c1ccc([N+](=O)[O-])o1)Nc1ccccc1-2 (configuration not stated) | 3.5*
O=C(C1=NOC2(C(=O)c3ccccc3C2=O)C1c1ccccc1)c1ccccc1 (configuration not stated) | 3.9*
CC1=C(C#N)C(c2ccc(F)cc2)C2=C(CC(c3ccccc3)CC2=O)N1 (configuration not stated) | 1.1
CCCCSC1=C(C#N)C(=O)NC(c2ccccc2O)S1 (configuration not stated) | 0.9
CC1(C)CC(=O)C2=C(C1)Nc1ccccc1NC2c1cccs1 (configuration not stated) | 0.88
CC(C)(C)NC(=O)NNC(=O)c1sccc1OCc1ncc(C(F)(F)F)cc1Cl | -1.1
O=C(c1ccco1)N1CCN(Cc2ccc3c(c2)OCO3)CC1 | 6.2*
CCOC(=O)Cc1nn(Cc2nc(C)c(C(=O)OCC)s2)c(=O)c2ccccc12 | -0.54
Cc1ccc(C(=O)Nc2nc(-c3ccc(C)c(Cl)c3)c(C)s2)cc1 | 1.4
Cn1c(=O)c2c(nc(C(N)=O)n2C)n(C)c1=O | -0.53
Cc1cc(Cl)ccc1NC(=S)NNC(=O)c1sc2ccccc2c1Cl | 2.4
Cn1c(NCc2ccccn2)nc2c1c(=O)n(Cc1cccc(Br)c1)c(=O)n2C | -0.09
CCOC(=O)c1oc2cc(O)ccc2c(=O)c1-c1ccc2c(c1)OCCO2 | 2.6
Cn1ccnc1SCC(=O)Nc1nc(-c2ccc(Cl)cc2)cs1 | 0.23
COc1ccc(-c2[nH]ncc2/C=N/NC(=S)NC(C)(C)C)cc1 | -0.03
O=C(Nc1ccc(Br)cc1)c1ccc([N+](=O)[O-])s1 | 2.3
CCOC(=O)/C(C#N)=C/c1cn(-c2ccccc2)nc1-c1ccccc1 | -1.5
SMILES | Dicer processing
CCOC(=O)c1c(N/N=C/c2ccc(F)c(F)c2)n[nH]c1C | -0.47
CCCCN1C(=O)C2(/C(=C(/O)c3ccc(Cl)cc3)C(=O)C(=O)N2CCCOC)c2ccccc21 (configuration not stated) | 0.62
O=C(CSc1ncn[nH]1)Nc1ccc(F)cc1 | -0.99
CCOC(=O)C1=C(C)N=C2SCC(=O)N2C1c1ccc(OC)c(OCC)c1 (configuration not stated) | -1.8
Cc1nc2ccccc2n1-c1ccccc1 | -1.5
O=C(O)COCC(=O)Nc1ccccn1 | 0.85
O=C1CCCCN1c1ccc(C(F)(F)F)cc1 | 1.2
CSc1cccc(NC(=S)NN/C(=N\S(=O)(=O)c2ccccc2)N2CCCC2)c1 | -0.11
COc1ccc(-c2nc3c4c5c(sc4ncn3n2)CCCC5)cc1 | 0.04
